Laboratory results as given in paper PMC4336329 (PLoS ONE, 2015).
About 14,000 (4.5%) of roughly 310,000 compounds showed an effect of 50% or more. The effect is printed as a negative number. The full list was thinned out, with strong results kept by preference.

These compounds were tested against human ether-à-go-go-related gene (hERG) potassium channel (human, UniProt Q12809) (assay: primary screen, population patch clamp on CHO cells stably expressing hERG; higher = less effect of the substance).
human ether-à-go-go-related gene (hERG) potassium channel, sequence (Q12809 whole entry, looked up): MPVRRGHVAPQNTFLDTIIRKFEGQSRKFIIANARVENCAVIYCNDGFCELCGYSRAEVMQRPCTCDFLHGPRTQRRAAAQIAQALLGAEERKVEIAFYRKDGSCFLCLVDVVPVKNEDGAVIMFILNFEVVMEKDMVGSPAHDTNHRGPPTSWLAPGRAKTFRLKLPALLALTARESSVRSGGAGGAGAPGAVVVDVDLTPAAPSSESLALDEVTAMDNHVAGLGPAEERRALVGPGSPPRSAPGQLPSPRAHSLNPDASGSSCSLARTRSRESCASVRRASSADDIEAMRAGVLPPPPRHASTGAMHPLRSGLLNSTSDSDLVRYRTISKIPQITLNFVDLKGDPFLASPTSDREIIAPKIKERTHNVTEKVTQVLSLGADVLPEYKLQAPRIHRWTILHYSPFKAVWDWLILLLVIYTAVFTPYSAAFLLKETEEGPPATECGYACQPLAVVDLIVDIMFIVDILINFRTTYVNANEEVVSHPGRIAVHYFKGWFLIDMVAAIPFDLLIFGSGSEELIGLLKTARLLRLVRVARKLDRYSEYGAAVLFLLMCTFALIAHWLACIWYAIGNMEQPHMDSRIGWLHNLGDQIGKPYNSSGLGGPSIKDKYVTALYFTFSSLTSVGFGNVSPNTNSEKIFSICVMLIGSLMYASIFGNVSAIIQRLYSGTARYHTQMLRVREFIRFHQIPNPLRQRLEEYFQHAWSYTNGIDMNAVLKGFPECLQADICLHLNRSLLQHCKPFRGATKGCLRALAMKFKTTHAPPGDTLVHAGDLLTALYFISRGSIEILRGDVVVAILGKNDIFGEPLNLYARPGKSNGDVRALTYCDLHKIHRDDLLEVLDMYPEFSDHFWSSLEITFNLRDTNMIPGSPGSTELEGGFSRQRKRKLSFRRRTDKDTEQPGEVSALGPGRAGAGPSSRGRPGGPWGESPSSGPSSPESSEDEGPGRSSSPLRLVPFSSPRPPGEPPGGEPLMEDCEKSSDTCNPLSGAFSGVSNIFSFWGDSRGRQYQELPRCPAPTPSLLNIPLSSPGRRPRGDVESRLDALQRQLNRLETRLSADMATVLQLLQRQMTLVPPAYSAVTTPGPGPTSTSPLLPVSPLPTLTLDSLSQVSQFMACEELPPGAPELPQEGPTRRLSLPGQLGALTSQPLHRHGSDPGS
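Note: peak tail current of the secondary pulse compared with the same well before compound.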

SMILES	hERG current change (%, negative = inhibition) at 10uM
Cc1nn(CC(=O)Nc2cc(S(=O)(=O)N(C)C)ccc2Cl)c(C)c1[N+](=O)[O-]	-20.9%
COc1ccc2[nH]c(C)c(CCNCc3cccnc3)c2c1.O=C(O)C(=O)O	-3.77%
COc1cc(OC)c(C2=NOC(C(=O)N3CCN(C(=O)c4ccco4)CC3)C2)cc1Cl (stereo not shown)	-35.3%
Cl.OC(COCc1ccc(Cl)cc1)CN1CCN(c2ccccn2)CC1 (stereo not shown)	-66.4%
Cc1cccc(NC(=O)c2ccco2)c1C	22.4%
Cc1ccc(-n2cc(CNC(C)Cn3cncn3)c(-c3ccc(F)cc3)n2)cc1 (stereo not shown)	-60.7%
CCN1CCc2nc3ccccc3c(C(=O)Nc3ccc(C#N)cc3)c2C1	-71%
Cc1cc(N/N=C2\CC(C)CC(C)(C)C2)nc2ccccc12 (stereo not shown)	-7.04%
O=C(CSc1n[nH]c(=O)n1-c1ccc2c(c1)OCCO2)Nc1ccccc1	13%
COC(=O)c1ccc(CSc2nnc(NC(=O)C3CC(=O)N(Cc4ccc(C)cc4)C3)s2)cc1 (stereo not shown)	8.78%
COc1ccc(C2(c3ccc(OC)cc3)NC(=O)N(CC(=O)Nc3ccccc3)C2=O)cc1	28.6%
CCC1CCCCN1C(=S)NCc1ccccc1 (stereo not shown)	-1.29%
CCN(CC(=O)NCc1ccc(F)cc1)C(=O)CN1CCN(c2ccc(OC)cc2)CC1.O=C(O)C(=O)O	-61.9%
COc1ccc(CN2CCN(C(C)C(=O)NC(C)c3ccc(F)cc3)CC2)cc1F (stereo not shown)	-62%
CC(C)(C)c1ccc(Cn2c(=O)cnc3ccccc32)cc1	-4.85%
CCOc1cc(CNc2ccc(N(C)C)cc2)cc(Br)c1OCC(=O)NC(C)(C)C	-17%
COc1ccc(C2=NS(=O)(=O)N(C)C(C(=O)NC(C)c3ccccc3)=C2)cc1 (stereo not shown)	-23.8%
Cc1cc(C(=O)Nc2ccc3c(c2)CCC3)c2ccccc2n1	10.8%
COc1cc(CNC2CCCC2)c(Br)cc1OC1CCCC1.Cl	-45.9%
Cc1cc(C(=O)N2CCN(Cc3ccc4c(c3)OCO4)CC2)on1	-4.02%
COc1ccc2cc(C3(C)NC(=O)NC3=O)ccc2c1 (stereo not shown)	-0.239%
COc1ccc(C(=O)Nc2ccccc2N2CCOCC2)cc1S(=O)(=O)N1CCCC1	-24.5%
O=C(NC1CC1)C1CCN(c2ncnc3c2sc2cccc(F)c23)CC1	-52%
Cn1c2ccccc2c(=O)c2c(=O)n(C3CCCCC3)c(-c3cccs3)nc21	-66.1%

SMILES	hERG current change (%, negative = inhibition) at 10uM
On1c(-c2ccc(Cl)cc2)nc2ccccc21	13.9%
CCOC(=O)N1CCC(NS(=O)(=O)c2ccc3c(c2)oc(=O)n3C)CC1	1.74%
O=C(c1ccco1)N1CCN(C(=O)C2CC(c3ccccc3F)=NO2)CC1 (stereo not shown)	-18.3%
CSc1ncccc1C(=O)N1CCCC(CCC(=O)NCc2ccccc2F)C1 (stereo not shown)	6.52%
CC(C)(C)CC(C)(C)NCC(O)COCCOc1ccc(Br)cc1.Cl (stereo not shown)	-32.8%
COc1ccc(CCNC(=O)c2cccc(S(=O)(=O)NC(C)c3ccccc3)c2)cc1 (stereo not shown)	6.04%
COc1ccccc1CCNS(=O)(=O)c1cn(C)nc1C	1.14%
Cc1nnc(N/N=C/c2ccc(-c3ccccc3F)o2)n1N.Cl	-40.3%
CC(C)Cn1nc(-c2ccccc2)c2ccccc2c1=O	20.1%
N/C(Cc1ccc([N+](=O)[O-])cc1)=N\OC(=O)Cc1ccc(Cl)cc1	-4.39%
COc1ccc(-c2noc(CN(C)C(=O)CCN3C(=O)[C@H]4CC=CC[C@H]4C3=O)n2)cc1	-2%
CCN(CC)c1ncnc2c1[nH]c1ccccc12	-21.8%
Cc1cc(S(=O)(=O)N2CCOCC2)ccc1NC(=O)c1ccc(F)cc1	1.32%
Cc1nc(C)c(-c2csc(Nc3ccc(F)cc3)n2)s1	-25.1%
O=C(Nc1ccc(Nc2ccccc2)cc1)c1c(Cl)cccc1Cl	12.3%
CCC(C)(C)NC(=O)C(c1ccc(OC)cc1)N(C(=O)CCC(=O)Nc1cc(C)on1)c1ccc2c(c1)OCCO2 (stereo not shown)	11.1%
c1ccc(SCCOCCN2CCc3ccccc3C2)cc1	-75.3%
CC(C)(O)C#Cc1ccc(CN2CCN(CCc3ccccc3)C(CCO)C2)s1 (stereo not shown)	-30.7%
N#Cc1c(SCC(=O)Nc2nc3ccccc3s2)sc2c(O)cc(=O)[nH]c12	20.7%
Cl.NC(=O)c1ccc(OCCC(O)N2CC=C(c3ccc(F)cc3)CC2)cc1 (stereo not shown)	-71.2%
CCCn1nc(NC(=O)CC(C)C)c2cc3ccccc3nc21	12%
Cc1ccc2c(c1)NC(=O)C(CC(=O)NCCCN1CCN(c3cc(C)ccc3C)CC1)O2 (stereo not shown)	-61.4%
O=C(CCc1ccccc1)Nc1cccc(NC(=O)CCc2ccccc2)c1	-13.4%
CC1(C)Cc2c(c(N3CCOCC3)nc3sc(-c4ccc(C(=O)O)o4)c(N)c23)CO1	-15.2%

SMILES	hERG current change (%, negative = inhibition) at 10uM
CCOC(=O)C1(CC2CCCCO2)CCN(Cc2ccc(OC)cc2F)CC1 (stereo not shown)	-54.8%
COc1ccccc1NC(=O)c1cc(N)cc(C(=O)Nc2ccccc2OC)c1	-50.6%
CCC1CCCCN1CC(=O)c1c(C)[nH]c2ccc(OC)cc12 (stereo not shown)	-20.6%
Cc1onc(-c2ccccc2Cl)c1C(=O)OCC(=O)N1CCN(c2ccccc2)CC1	-16.1%
N#Cc1ccc(N2CCCNCC2)nc1	-88.5%
COc1ccc(OCCSc2nc(N)cc(=O)[nH]2)cc1	-1.77%
CCN(CC)C(=O)CSC1=C(C#N)C(c2cccs2)C=C(C)N1 (stereo not shown)	14.1%
COc1cc(OC)cc(-c2c(-c3cccs3)c3cc(-c4ccc(OC)c(F)c4)ccc3n2C)c1	12.3%
COc1ccc(N2CCN(c3oc(COc4ccc(Cl)cc4)nc3C#N)CC2)cc1	-2.55%
CC1CCCC(C)N1CCCNC(=O)c1ccc2nc(N3CCCCC3)sc2c1 (stereo not shown)	-38%
CCCN(CC(=O)Nc1ccc(F)c(F)c1F)C(=O)c1ccc(N2CCCC2=O)cc1	-4.37%
COc1cc(OC)c2nc(C)c3c(c2c1)N(c1ccc(O)cc1)CC3	-72.1%
O=C(NCCc1ccccc1)C1CCN(C(=O)Nc2ccccc2)CC1	8.37%
CCOC(=O)Cc1csc(NC(=O)c2ccc(S(=O)(=O)N3CCOCC3)cc2)n1	-2.52%
O=S(=O)(c1ccccc1)c1nc(-c2cccs2)oc1NCc1cccnc1	-50.5%
COc1ccccc1N1CCN(Cc2c(F)cccc2F)CC1	-18%
COc1ccc(NC(=O)CN2CCN(c3c(C)cc(C)cc3C)CC2)cc1	3.97%
CCOC(=O)c1cnc2c(OC)cccc2c1N1CCN(c2ccccc2OC)CC1	-45.4%
CN(Cc1nc2ccccc2[nH]1)C(=O)C1CCC(=O)N(CCc2cccc(F)c2)C1 (stereo not shown)	4.23%
N#CCCN1CCN(C(=S)c2ccc(-c3ccc(Cl)c(Cl)c3)o2)CC1	-14.1%
CCOC(=O)c1cc2c(ccn2C)n1Cc1ccccc1C	11.8%
COc1cc(CNCCN2CCOCC2)ccc1OCc1c(Cl)cccc1Cl.Cl	-50.6%
O=C(c1ccc(F)cc1)N1CCC(c2ccccc2)C1 (stereo not shown)	2.75%
CN(c1ccc(OCC(=O)OCC(=O)Nc2ccccc2)cc1)S(=O)(=O)c1ccc(F)cc1	-11.9%

SMILES	hERG current change (%, negative = inhibition) at 10uM
CCOC(=O)c1ccc(NC(=O)c2ccnn2C)cc1	4.61%
O=C(C1CCCN1S(=O)(=O)c1cccc2nsnc12)N1CCN(c2ccccc2)CC1 (stereo not shown)	-69.5%
Cc1ccn2c(=O)nc(SCC(=O)N3CCN(c4ccccc4)CC3)nc2c1	-28.6%
CC(C)(C)c1ccc(-c2c(C#N)c(N)nc3c2CCCC3)s1	-0.863%
CC(CCN1CCN(CCO)CC1)c1ccccc1 (stereo not shown)	9.32%
FC(F)(F)c1cccc(Cc2noc(CN3CCC(c4ccncc4)CC3)n2)c1	-66.2%
COc1ccc(CC2(CO)CCN(Cc3nc(C(C)C)cs3)CC2)cc1	-48.4%
CCC(=O)N=c1sc2c(OC)ccc(OC)c2n1C	11%
COc1ccc(NC(=O)CN2CCCCC2)cc1.O=C(O)C(=O)O	3.8%
COc1ccc(N2CCN(C(=O)C3(S(=O)(=O)c4ccc(C)cc4)CC3)CC2)cc1	-53.7%
O=C(NCCc1ccccc1)c1cnc2ccccn2c1=O	-12%
COc1cc(OC)cc(-c2cc3nc(C)c(CCC(=O)Nc4nc(C)cs4)c(C)n3n2)c1	10%
Cc1cc(-c2ccccc2)n2ncnc2n1	12.5%
O=C(CCl)Nc1nc(-c2ccco2)c(-c2ccco2)s1	-10.1%
COc1ccc(CCNC(=S)Nc2ccc(C)cc2C)cc1	2.89%
CC(=O)c1c(N2CCN(c3ccccc3)CC2)nc(=S)n(-c2ccccc2)c1C	-20.1%
COc1ccc(C2CC(=O)N(CCC[NH+](C)CCc3ccc(OC)c(OC)c3)C2)cc1.O=C([O-])C(=O)[O-] (stereo not shown)	-74.7%
CC(C)N(C(=O)Nc1ccc2nsnc2c1)C(C)C	0.592%
COc1cc(C(=S)N2CCOCC2)ccc1OS(=O)(=O)c1ccccc1[N+](=O)[O-]	-1.24%
Cc1ccc(-c2nnc(Nc3ccc4c(c3)nc(C)n4C)c3ccccc23)cc1	5.03%
COc1ccc(C2c3ccc(O)cc3Oc3ncn4nc(-c5ccco5)nc4c32)cc1OC (stereo not shown)	22.8%
Cc1ccc(CSCC(Nc2ccc(C(=O)O)cc2[N+](=O)[O-])C(=O)O)cc1 (stereo not shown)	6.66%
